From PubChem BioAssay (NCATS)
Inconclusive results are not listed. Where a call stands in place of a potency, no number is given. A number with no mark means an inactive call. The source made the active and inactive calls. The call rests on the fitted dose curve; in most records, active means well fitted inhibition curve with a large enough effect; inconclusive means small, poorly fitted or top-dose-only effect; inactive means flat fitted curve, though single readings scatter.

Tests used:
ICS = test: qHTS profiling for inhibitors of Plasmodium falciparum proliferation (AID 504749); further: potency means the concentration at half of the fitted maximal effect; settings: P. falciparum in erythrocytes, SYBR Green DNA, 72 h; series mostly up to 28.7 µM
Outline: (§1)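 Infected RBCs, 0.3% parasitemia/2.5% Hct final; cpd 72 h, 37 C, 5% CO2; lysis buffer with saponin/triton/SYBR Green I, o/n RT dark; FI 485/535; norm. to artemisinin (0.29 uM) and DMSO.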

JCK = test: as above; settings: P. falciparum in erythrocytes, SYBR Green DNA, 72 h; series mostly up to 28.7 µM
Outline: as §1

N140 = test: as above; settings: P. falciparum in erythrocytes, SYBR Green DNA, 72 h; series mostly up to 28.7 µM
Outline: as §1

P93_24 = test: as above; settings: P. falciparum in erythrocytes, SYBR Green DNA, 72 h; series mostly up to 28.7 µM
Outline: as §1

PC15 = test: as above; settings: P. falciparum in erythrocytes, SYBR Green DNA, 72 h; series mostly up to 28.7 µM
Outline: as §1

PC49 = test: as above; settings: P. falciparum in erythrocytes, SYBR Green DNA, 72 h; series mostly up to 28.7 µM
Outline: as §1

TAB113 = test: as above; settings: P. falciparum in erythrocytes, SYBR Green DNA, 72 h; series mostly up to 28.7 µM
Outline: as §1

W2 = test: as above; settings: P. falciparum in erythrocytes, SYBR Green DNA, 72 h; series mostly up to 28.7 µM
Outline: as §1

KB-3-1 = test: Cytotoxic Profiling of Annotated Libraries Using Quantitative High-Throughput Screening (AID 1296008); settings: Five cell lines viability, CellTiter-Glo ATP luminescence, 48-72 h; max response: active compounds read low
Outline: (§2)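 Cytotoxicity was measured as CellTiter-Glo ATP luminescence, read after 10 min at room temperature. Compound treatment of the cells lasted 48 or 72 hr at 37 degrees Celsius in a qHTS format.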

HB3 = test: qHTS profiling for inhibitors of Plasmodium falciparum proliferation (AID 504749); further: potency means the concentration at half of the fitted maximal effect; settings: P. falciparum in erythrocytes, SYBR Green DNA, 72 h; series mostly up to 28.7 µM
Outline: as §1

P94_40 = test: as above; settings: P. falciparum in erythrocytes, SYBR Green DNA, 72 h; series mostly up to 28.7 µM
Outline: as §1

PAD = test: as above; settings: P. falciparum in erythrocytes, SYBR Green DNA, 72 h; series mostly up to 28.7 µM
Outline: as §1

PC26 = test: as above; settings: P. falciparum in erythrocytes, SYBR Green DNA, 72 h; series mostly up to 28.7 µM
Outline: as §1

SC27B = test: as above; settings: P. falciparum in erythrocytes, SYBR Green DNA, 72 h; series mostly up to 28.7 µM
Outline: as §1

TAB109 = test: as above; settings: P. falciparum in erythrocytes, SYBR Green DNA, 72 h; series mostly up to 28.7 µM
Outline: as §1

TAB165 = test: as above; settings: P. falciparum in erythrocytes, SYBR Green DNA, 72 h; series mostly up to 28.7 µM
Outline: as §1

NIH3T3 = test: Cytotoxic Profiling of Annotated Libraries Using Quantitative High-Throughput Screening (AID 1296008); settings: Five cell lines viability, CellTiter-Glo ATP luminescence, 48-72 h; max response: active compounds read low
Outline: as §2

HaCat = test: as above; settings: Five cell lines viability, CellTiter-Glo ATP luminescence, 48-72 h; max response: active compounds read low
Outline: as §2
Further: nearly all actives have a fitted effect of over 60% in size.

SMILES	Potency (ICS)	Potency (JCK)	Potency (N140)	Potency (P93_24)	Potency (PC15)	Potency (PC49)	Potency (TAB113)	Potency (W2)	max response (KB-3-1) [%]	Potency (HB3)	Potency (P94_40)	Potency (PAD)	Potency (PC26)	Potency (SC27B)	Potency (TAB109)	Potency (TAB165)	max response (NIH3T3) [%]	max response (HaCat) [%]
Cc1cccc(C)c1NC(=O)CN1CCN(CCCC(c2ccc(F)cc2)c2ccc(F)cc2)CC1	3.55 µM (active)	inactive	3.16 µM (active)	3.98 µM (active)	inactive	inactive	inactive	4.55 µM (active)	-1.23	–	–	–	–	–	–	–	–	–
C[C@@H]1C(=O)NC2=Nc3cccc(Cl)c3CN21	–	inactive	inactive	inactive	inactive	inactive	–	inactive	-2.45	inactive	inactive	inactive	inactive	inactive	inactive	inactive	–	–
CCCCCCCCCCOCC(O)CN (centres undefined)	11.2 µM (active)	inactive	–	–	–	–	inactive	–	-10.6	inactive	–	–	–	–	–	–	–	–
CN(C)/N=N/c1nc[nH]c1C(N)=O	inactive	inactive	inactive	inactive	inactive	inactive	inactive	inactive	-8.2	inactive	inactive	inactive	inactive	inactive	inactive	inactive	–	–
COC(=O)[C@H]1[C@H]2C[C@H]3c4[nH]c5ccccc5c4CCN3C[C@H]2CC[C@@H]1O	–	–	–	–	–	–	–	inactive	-10.9	–	–	–	inactive	–	–	–	–	–
O=C1CCC(c2ccc(-n3ccnc3)cc2)=NN1	inactive	inactive	inactive	inactive	inactive	inactive	inactive	inactive	11.9	inactive	inactive	inactive	inactive	inactive	inactive	inactive	–	–
COc1cc2c(cc1OC)C(=O)C(CC1CCN(Cc3ccccc3)CC1)C2 (centres undefined)	–	inactive	inactive	inactive	inactive	inactive	inactive	–	1.75	inactive	inactive	inactive	inactive	inactive	inactive	–	-17.7	–
CNCCC=C1c2ccccc2CCc2ccccc21	11.2 µM (active)	–	7.08 µM (active)	–	–	–	–	1.51 µM (active)	-9.12	inactive	–	–	–	–	–	–	–	–
O=C(Nc1ccc(Cl)c(Cl)c1)C1CC1	inactive	inactive	inactive	inactive	inactive	inactive	inactive	inactive	-14.1	inactive	inactive	inactive	inactive	inactive	inactive	inactive	-1.64	–
COc1ccc(/C=C/C(=O)c2ccc(OC)cc2OC)cc1	12.6 µM (active)	8.91 µM (active)	11.2 µM (active)	8.91 µM (active)	7.08 µM (active)	5.62 µM (active)	8.91 µM (active)	4.26 µM (active)	–	10 µM (active)	10 µM (active)	10 µM (active)	7.57 µM (active)	10 µM (active)	7.08 µM (active)	4.47 µM (active)	-18.9	-62.6
CC(C)N=C(N)/N=C(\N)Nc1ccc(Cl)cc1	–	–	–	–	0.708 µM (active)	–	inactive	1.28 µM (active)	-14.7	–	–	–	1.61 µM (active)	–	–	–	–	0.505
CCC(NC(C)C)C(O)c1ccc(O)c(O)c1 (centres undefined)	–	–	–	–	–	–	–	–	-9.53	–	–	–	–	–	–	–	–	–
N[C@@H](Cc1cnc[nH]1)C(=O)O	inactive	inactive	inactive	inactive	inactive	inactive	inactive	inactive	2.19	inactive	inactive	inactive	inactive	inactive	inactive	inactive	–	–
